Source: PubChem (National Center for Advancing Translational Sciences (NCATS))
BAZ2B block: inhibitors of human BAZ2B bromodomain | Q9UIF8 | AlphaScreen BAZ2B-H3K14Ac peptide displacement | Potency, µM (doses to about 114 µM), inactives show top-dose activity change, negative = inhibition, usual class: inhibitors | 360,000 compounds, 4.4% hits; also: % is scaled to controls: 0 for no effect and ±100 for the full control effect; nearly all actives have a fitted effect of over 60% in size
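AlphaScreen luminescence quantifies BAZ2B engagement of H3K14Ac peptide; the protein and biotinylated peptide are both at 50 nM final, buffer PBS pH 7.4 with 0.01% Tween-20, all steps at room temperature.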
JMJD2A Tudor inh: inhibitors of human JMJD2A Tudor domain; O75164; AlphaScreen JMJD2A-Tudor / H3K4me3 peptide binding; Potency, µM (series often up to 114 µM), for the others: at the top dose activity change, negative = inhibition, most hits filed as inhibitors; 390,000 compounds, 4.4% hits; also: % is scaled to controls: 0 for no effect and ±100 for the full control effect; nearly all actives have a fitted effect of over 50% in size
Target sequence (O75164 whole entry, looked up, the tested form may be a part): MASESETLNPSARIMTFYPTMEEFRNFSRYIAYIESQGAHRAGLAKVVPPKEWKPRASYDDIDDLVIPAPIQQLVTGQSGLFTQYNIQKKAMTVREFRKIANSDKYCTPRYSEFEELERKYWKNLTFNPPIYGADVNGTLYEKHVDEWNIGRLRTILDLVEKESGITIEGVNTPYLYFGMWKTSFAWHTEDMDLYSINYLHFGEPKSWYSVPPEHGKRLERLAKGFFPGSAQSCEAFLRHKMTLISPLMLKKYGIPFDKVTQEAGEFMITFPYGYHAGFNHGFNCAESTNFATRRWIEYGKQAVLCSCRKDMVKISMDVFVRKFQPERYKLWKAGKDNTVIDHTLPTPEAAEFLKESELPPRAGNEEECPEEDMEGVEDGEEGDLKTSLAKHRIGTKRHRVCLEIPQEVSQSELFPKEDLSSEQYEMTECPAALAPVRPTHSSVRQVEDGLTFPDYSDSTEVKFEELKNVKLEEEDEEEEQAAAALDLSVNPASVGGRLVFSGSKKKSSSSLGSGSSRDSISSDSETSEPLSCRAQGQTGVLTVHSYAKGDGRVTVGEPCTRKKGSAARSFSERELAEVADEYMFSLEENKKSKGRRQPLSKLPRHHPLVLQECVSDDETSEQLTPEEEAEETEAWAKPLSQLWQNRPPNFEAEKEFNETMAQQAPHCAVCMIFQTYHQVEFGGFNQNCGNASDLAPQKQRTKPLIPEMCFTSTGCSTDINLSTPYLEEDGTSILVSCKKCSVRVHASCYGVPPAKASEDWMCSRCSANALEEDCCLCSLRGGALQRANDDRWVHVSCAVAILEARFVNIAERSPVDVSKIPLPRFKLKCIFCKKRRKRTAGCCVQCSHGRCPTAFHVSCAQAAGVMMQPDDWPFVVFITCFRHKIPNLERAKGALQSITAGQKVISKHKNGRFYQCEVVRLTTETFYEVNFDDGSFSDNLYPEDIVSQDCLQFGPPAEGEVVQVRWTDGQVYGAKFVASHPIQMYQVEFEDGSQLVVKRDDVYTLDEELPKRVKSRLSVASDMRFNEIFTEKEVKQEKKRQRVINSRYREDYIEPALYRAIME
HP1b chromo inh: blocks HP1-beta chromodomain binding to methylated histone tails. 390,000 compounds, 0.56% hits. Potency, µM (series often up to 114 µM), without a hit: top-dose activity change, negative = inhibition, hits mostly inhibitors. AlphaScreen HP1-beta / biotin-H3K9me3 peptide binding. AID 540317; also: nearly all actives have a fitted effect of over 70% in size
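HP1-beta protein (50 nM final) preincubated 30 min at room temperature with biotinylated H3(1-18)K9me3 peptide (50 nM) in PBS pH 7.4, 0.01% Tween-20, then compound added for 30 min. AlphaScreen streptavidin donor/nickel chelate acceptor beads (10 ug/mL final), 30 min dark, luminescence read.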
Sfp inh: Sfp phosphopantetheinyl transferase inhibition; Q9F4F7; Biochemical Sfp PPTase activity, qHTS; Potency, µM, inactives show largest response in the series, negative = inhibition, actives largely listed as inhibitors; 310,000 compounds, 3.5% hits;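 also: the enzyme is Sfp with the accession as filed and its product quenches rhodamine fluorescence; 0% = enzyme reaction without inhibitor and -100% = no enzyme wells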
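Step 1, compound plus 15 nM Sfp-PPTase, 15 min, room temperature. Step 2, add rhodamine-CoA (5 uM) and BHQ-2-YbbR (12.5 uM). Step 3, read 525/598 nm fluorescence at 0 and 30 min.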
L3MBTL1 block: L3MBTL1 (human) inhibition | Q9Y468 | AlphaScreen L3MBTL1–H3K9me1 peptide binding | Potency, µM (top dose mostly 57.1 µM), for the others: top-dose activity, negative = inhibition, usual class: inhibitors | 230,000 compounds, 0.66% hits; also: % is scaled to controls: 0 for no effect and ±100 for the full control effect; nearly all actives have a fitted effect of over 60% in size
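Read-out is AlphaScreen signal from streptavidin donor and nickel chelate acceptor beads (10 ug/mL final each) bridging L3MBTL1 (50 nM) and biotinylated K9-monomethylated H3(1-15) peptide (75 nM), after 30 min compound exposure at room temperature.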
G9a block: G9a (human) methyltransferase inhibition; Q96KQ7; G9a H3K9 monomethylation, AlphaScreen, 2 h; Potency, µM (series often up to 102 µM), for the others: top-dose activity, negative = inhibition, hits mostly inhibitors; 350,000 compounds, 8.8% hits; also: % is scaled to controls: 0 for no effect and ±100 for the full control effect; nearly all actives have a fitted effect of over 75% in size
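Signal arises when biotinylated H3K9 peptide, once monomethylated, bridges streptavidin donor and antibody-captured acceptor beads. Enzyme at 20 nM was preincubated 15 min with test compounds; peptide 500 nM and SAM 20 uM then reacted for 2 h.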
Starred values were filed as active, the others as inactive; ? = inconclusive; / = no result given; ! = not active in a repeat; [ ] = another dose, or the depositor's remark. Shown are actives, neighbours in structure and some others; about 12% of the full set was active somewhere. Calls follow the shape of the dose curve; as a rule, active = well fitted curve in the direction sought with a large enough effect; inconclusive = small, poorly fitted or top-dose-only effect, or another doubt; inactive = no such curve, though single readings can be large; an effect the other way counts as inactive or inconclusive. Potency is read from the fitted curve at half-maximal effect.

SMILES | BAZ2B block | JMJD2A Tudor inh | HP1b chromo inh | Sfp inh | L3MBTL1 block | G9a block
Cc1ccc(C)c2[nH]c(=O)c(CN(Cc3ccco3)C(=S)NCC3CCCO3)cc12 (stereo unspecified) | ? | -20% | -6% | -18% | -20% | 40µM*
O=C(Nc1ccc(NC(=O)C2CC2)nc1)c1ccccn1 | ? | 45µM* | 17% | -27% | 9% | 32µM*
COc1cccc(N=Nc2c(=O)[nH]n3c(=O)cc(C)[nH]c23)c1 | 50µM* | ? | -7% | -11% | / | ?
Cc1ccc(Cl)cc1NC(=O)CC1Sc2ccccc2NC1=O (stereo unspecified) | 2% | -2% | 38% | / | / | -30%[59 µM]
NNc1nc2ccc(F)cc2s1 | 45µM* | ? | -38% | -19% | -10% | ?
CC(C)C(C(=O)NC1CCCC1)N(CC1CCCO1)C(=O)CNS(=O)(=O)c1ccccc1 (stereo unspecified) | 2% | -1% | 7% | 13% | / | 16%
CCC1(c2ccccc2)NC(=O)N(CC(=O)Nc2cc(S(=O)(=O)N3CCCCC3)ccc2N(C)C)C1=O (stereo unspecified) | 1% | -24% | 15% | / | 3% | -37%
CCC1CCCCN1CCCNC(=O)c1ccc(CS(=O)(=O)Cc2ccc(Cl)cc2)o1 (stereo unspecified) | 5% | -15% | 22% | 19% | / | 13%
CCOC(=O)COc1ccc(S(=O)(=O)N2CCN(c3ccccc3F)CC2)cc1 | 8% | 1% | 27% | 21% | 2% | -3%[12.7 µM]
CCN(C(=O)c1coc(=O)c(Br)c1)c1ccc2c(c1)OCO2 | 50µM* | 50µM* | -26% | 45µM* | ? | 20µM*
Clc1ccc(-c2nc3ccccn3c2CN2CCCCC2)cc1 | -32% | -16% | 12% | 9% | -17% | -27%
CCOC(=O)c1c(C)n(C)c2cc(Br)c(O)c(O)c12 | -3% | 10µM* | ? | 79µM* | 0% | 0.35µM*
Cc1ccc(C(=O)N(Cc2ccc(N(C)C)cc2)Cc2ccco2)cc1 | 35µM* | 40µM* | ? | / | / | 14µM*
COc1cc(C(=O)O[C@H]2CC(C)=CC[C@@]3(C)CC[C@@](O)(C(C)C)[C@H]23)ccc1O | -16% | -35% | 2% | -5% | / | -2%
OCc1cc2c(cn1)[nH]c1ccccc12 | / | / | / | 21% | / | 37%[59 µM]
COc1ccc(NC(=S)Nc2ccc(C)c(Cl)c2)cc1OC | ? | -13% | 1% | -24% | 4%[11.4 µM] | -34%
C(#Cc1ccccc1)CN1CCN(c2ccccn2)CC1 | 50µM* | ? | 1% | -24% | -3% | ?
CCOc1ccc(CCNC(=O)c2nccnc2C(=O)O)cc1OCC | ? | -2% | 20% | -10% | / | 50µM*
CC1CCc2[nH]c3ccc(C(=O)O)cc3c2C1 (stereo unspecified) | 19% | -4% | 37% | 6% | 15% | /
CC[n+]1c(C)sc2cc(C)ccc21 | -38% | 1% | 59% | ? | 0% | ?
O=C(O)CC(C(=O)OCCOc1ccccc1)N1CCOCC1 (stereo unspecified) | -19% | ? | 12% | 4% | / | 79µM*
O=C(c1ccco1)N1CCN(CC(O)COc2ccc(Br)cc2)CC1 (stereo unspecified) | -3% | 2% | 19% | 13% | / | 50µM*
COc1ccc(CSc2nnc(N)s2)cc1F | -26% | -24% | 40% | 5% | -4% | 45µM*
Cc1ccc(NS(=O)(=O)c2ccc(C(=O)N3CCN(S(=O)(=O)c4ccccc4)CC3)cc2)cc1 | 9% | -27% | 21% | / | -3% | -35%
CC(C)C(C(=O)Nc1sc2c(c1C#N)CCCCC2)N1C(=O)c2ccccc2C1=O (stereo unspecified) | 50µM* | -28% | 11% | 7% | -5% | ?
COc1ccc(C(C2C(=O)CC(C)(C)CC2=O)C2C(=O)CC(C)(C)CC2=O)cc1COCC(F)(F)F | -7% | 3% | 58% | ? | 1% | ?
CCOC(=O)C(NC(=O)CC)(N1CCc2ccccc2C1)C(F)(F)F (stereo unspecified) | -4% | -7% | 67% | 8% | 7% | 9%[0.501 µM]
CCOC(=O)c1cc2c(ccn2C)n1CC(=O)N(Cc1ccccc1)c1ccccc1 | 32µM* | 25µM* | -46% | 9% | ? | 28µM*
